Source: PubChem BioAssay

Assay: Pseudomonas biofilm growth suppression – PAO1 strain, BacTiter-Glo luminescence, LB-PBS, primary screen (AID 1144)
Details: P. aeruginosa PAO1 biofilm, 12 h, higher = more signal; call rule not given here

z-score, inactive:
COCCOC(=O)N1C(=O)[C@@]2(c3ccccc31)[C@H](c1ccc(OCCO)cc1)N1[C@H](c3ccccc3)[C@H](c3ccccc3)OC(=O)[C@H]1[C@@H]2C(=O)N1CCc2cc(OC)c(OC)cc2C1 -1.28, O=C(CS)NCCCCCNC(=O)[C@H]1C[C@H]2C(=O)NCC(=O)N2[C@H]1c1cccc(OCCO)c1 -0.218, CCCC[C@@H]1C[C@H]1[C@@H](NC(=O)c1cccnc1)c1ccc(Cl)cc1 -0.128, CCCCCCCCCCC(O)C1C=CC2C(=O)NC(=O)C2N1Nc1ccc(Cl)cc1Cl (stereo unspecified) -0.0821, O=C1O[C@H](c2ccccc2)[C@H](c2ccccc2)N2[C@H]1[C@@H](C(=O)N1CCN(c3ncccn3)CC1)[C@]1(C(=O)Nc3ccc(C#CC4=CCCCC4)cc31)[C@H]2c1ccccc1OCCO -0.869, CCCCC(O)C1C=CC2C(=O)N(C)C(=O)C2N1N1CCCCC1 (stereo unspecified) 0.382, O=C1OCCC=C[C@H]2OC34C=CCN(c5ccc(Cl)cc5)C(=O)[C@H]3N(CCCO)C(=O)[C@@H]4C12 (stereo partly specified) -0.925, CO[C@H]1O[C@H](CO)[C@@H](OC(=O)Nc2cccc(F)c2)[C@H](OC(=O)Nc2ccccc2)[C@H]1OC(=O)Nc1ccccc1 -0.703, C#CCOc1ccc(C[C@@H](C(=O)OC)N(CC#C)[C@@H](/C=C/C2CC2)[C@H](O)Cc2ccccc2)cc1 0.803, CCCCCCc1nc(-c2ccc(-c3ccc(Cl)c(Cl)c3)o2)c(C)c2c1[Si](C(C)C)(C(C)C)OC2 -1.17, COCCOC(=O)N1C(=O)[C@@]2(c3ccccc31)[C@H](C(=O)N1CCCCCCC1)[C@H]1C(=O)O[C@H](c3ccccc3)[C@H](c3ccccc3)N1[C@@H]2c1ccc(OCCO)cc1 -0.276, COc1ccc([Si](C)(C)[C@H]2[C@H](CCO)O[C@@]3(C(=O)N(Cc4ccccc4)c4ccc(N5CCCCC5=O)cc43)[C@@H]2C)cc1 -1.98, COCCCNC(=O)[C@@]1(Sc2ccc(C)cc2)CC(=O)N(Cc2ccccc2Cl)[C@@H]1c1ccc(CO)cc1 -0.915, CO[C@H]1O[C@H](CO)[C@@H](OC(=O)Nc2ccccc2)[C@@H]2OC(=O)[C@@H](Cc3ccc4ccccc4c3)C/C=C/C[C@H](Cc3ccc4ccccc4c3)C(=O)O[C@@H]12 -1.4, [N-]=[N+]=Nc1ccccc1C[C@]1(C(=O)N2CCCCC2)COC(c2ccc(OCCCO)cc2)=N1 1.38, C=C(C(=O)CC[C@H](OC(C)=O)c1ccccc1OCCO)C(C)C -0.679, COCCOC(=O)N1C(=O)[C@@]2(c3cc(C#CCCO)ccc31)[C@H](c1ccc(OCCO)cc1)N1[C@H](c3ccccc3)[C@H](c3ccccc3)OC(=O)[C@H]1[C@@H]2C(N)=O 0.502, C=CCC(OC(C)=O)[C@@H]1[C@@H](N(Cc2ccc(-c3ccccc3)cc2)C(=O)Cc2ccc(F)cc2)c2cc(OCCCO)ccc2N1C(=O)c1ccc2ccccc2c1 (stereo partly specified) 0.197, COC(=O)[C@@]1(Cc2ccccc2)[C@H]2c3cc(C(=O)N4CCCC4)n(Cc4ccc(O)c(OC)c4)c3C[C@H]2CN1C(=O)c1ccccc1 0.633, CCOC(=O)C1=CC[C@@H](c2ccc(C(F)(F)F)cc2)N(S(=O)(=O)c2ccc(C)cc2)[C@H]1c1ccccc1 1.43, O=C(CS)NCCCCCNC(=O)[C@@H]1C[C@@H]2C(=O)NCC(=O)N2[C@@H]1c1cccc(OCCO)c1 -1.2, C=CCC(OC(C)=O)[C@@H]1[C@@H](N(Cc2ccc(-c3cccc(C(F)(F)F)c3)o2)C(=O)Cc2ccc(OC)cc2)c2cc(OCCCO)ccc2N1C(=O)c1ccc2ccccc2c1 (stereo partly specified) -1, CC=CC(O)C1C=CC2C(=O)N(C)C(=O)C2N1N(c1ccccc1)c1ccccc1 (stereo unspecified) 0.305, O=C1O[C@@H](c2ccccc2)[C@@H](c2ccccc2)N2[C@@H](c3ccc(OCCO)cc3)[C@]3(C(=O)Nc4ccc(C#CCCO)cc43)[C@@H](C(=O)NC[C@H](O)c3ccccc3)[C@H]12 -0.703, CC[C@@H]1C=C(C(=O)O)[C@H](c2cccc3ccccc23)N1S(=O)(=O)c1ccc(C)cc1 0.235, C[N+](C)(C)CCCCCCNC(=O)[C@H]1C[C@H]2C(=O)N[C@@H](Cc3ccccc3)C(=O)N2[C@H]1c1cccc(OCCO)c1 -0.278, CCOC(=O)C[C@H]1[C@H](OC(=O)c2ccc(C(=O)c3ccccc3)cc2)[C@@H](NC(=O)Cc2ccc(OC)cc2)c2cc(OCCCO)ccc2N1C(=O)c1ccc2ccccc2n1 -0.193, CC(C)(C)OC(=O)CC[C@]1(C(=O)NCCN2CCOCC2)COC(c2ccc(OCCCO)cc2)=N1 -0.192, COc1ccc(C(=O)Nc2cccc(CN3C(=O)[C@]4(O[C@H](CCn5cc(CCO)nn5)[C@@H]([Si](C)(C)c5ccc(OC)cc5)[C@@H]4C)c4ccccc43)c2)cc1 -0.0511, COc1ccc(CCNC(=O)[C@@]2(c3ccc([N+](=O)[O-])cc3)CC(=O)N(CC34CC5CC(CC(C5)C3)C4)[C@@H]2c2ccc(CO)cc2I)cc1 -1.53, COc1ccc([C@H]2OC[C@@H]3CCC(=O)N32)cc1 0.495, O=C1O[C@@H](c2ccccc2)[C@@H](c2ccccc2)N2[C@@H](c3ccccc3OCCO)[C@]3(C(=O)Nc4ccccc43)[C@@H](C(=O)O)[C@H]12 -0.0695, CCOc1cc(C(O)C2C=CC3C(=O)N(c4ccccc4)C(=O)C3N2Nc2ccc(C(C)C)cc2)ccc1O (stereo unspecified) -0.941, O=C1OCC=C[C@H]2OC34C=CCN(Cn5nnc6ccccc65)C(=O)[C@H]3N(CCCCCO)C(=O)[C@@H]4[C@@H]12 (stereo partly specified) -1.03, COC(=O)C(CC#Cc1ccc2c(c1)[C@]1(C(=O)N2)[C@H](c2ccc(O)cc2)N2[C@H](c3ccccc3)[C@H](c3ccccc3)OC(=O)[C@H]2[C@@H]1C(=O)N1CCN(c2ncccn2)CC1)C(=O)OC -1.08, CC[C@@H]1C=C(C(=O)O)[C@H](c2ccc(C)cc2)N1S(=O)(=O)c1ccc(C)cc1 -0.498
